Consider 40 sequences from publication PMC12820563, “FoxP3 forms a head-to-head dimer in vivo and stabilizes its multimerization on adjacent microsatellites”.

Over roughly 16,000 sequences, “rpm ratio (pull-down/input)” has its median near 0.5; the highest 2% begin near 5.5. The full list was thinned out, with the highest values kept by preference.

For this experiment, the target named is T1, MBP-FoxP3dN (Mus musculus, UniProt Q99JB6 188-423).
T1 sequence: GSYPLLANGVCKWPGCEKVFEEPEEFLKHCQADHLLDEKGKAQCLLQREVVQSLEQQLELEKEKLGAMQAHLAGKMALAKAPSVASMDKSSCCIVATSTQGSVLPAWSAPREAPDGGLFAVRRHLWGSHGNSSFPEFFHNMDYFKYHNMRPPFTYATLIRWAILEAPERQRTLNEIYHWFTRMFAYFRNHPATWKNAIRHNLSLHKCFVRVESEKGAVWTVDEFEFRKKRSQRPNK
Kind of experiment: PD-seq (MBP pull-down with sequencing); 20 mM Tris-HCl pH 7.5, 100 mM NaCl, 1.5 mM MgCl2, 0.4 uM protein, 0.1 uM dsDNA library, 30 min, room temperature, amylose pull-down; high values mean tight binding. The conditions noted are these: protein: recombinant; tags: His6-MBP; chain copies: 2; dsDNA, one strand shown. In short, it runs like this: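 Binding is the reads-per-million enrichment of pull-down relative to input, pooled across replicates. For this, 0.4 µM His6-MBP-tagged mouse FoxP3 or FoxP1 fragment lacking the N-terminus, made in E. coli, was incubated with 0.1 µM Klenow-filled double-stranded degenerate DNA library for 30 min at room temperature in Tris pH 7.5 buffer with NaCl and MgCl2. Complexes bound to amylose resin were washed three times before proteinase K released the DNA for PCR barcoding and Illumina sequencing.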
Take “GATGATTGTTCTCCCAGCTGATGAATTTCCGCCTTCGAGTAAACAAATTTTCCTAATCTTTCTGTTCAAGCGCCATCTAC”: the binding signal is 3.28 RPM ratio (pull-down/input).
With “GATGATTGTTCTCCCAGCTGATGAATTTTTGTTATCGAGTAAACAAATTTTCCTAATCTTTCTGTTCAAGCGCCATCTAC”, the binding signal was 2.29 RPM ratio (pull-down/input).
For the sequence “GATGATTGTTCTCCCAGCTGATGAATTAAACGCATCGAGTAAACAAATTTTCCTAATCTTTCTGTTCAAGCGCCATCTAC”, the binding signal is 1.19 RPM ratio (pull-down/input).
For “GATGATTGTTCTCCCAGCTGATGAATTCTTAGCCTCGAGTAAACAAATTTTCCTAATCTTTCTGTTCAAGCGCCATCTAC”, the binding signal is 0.373 RPM ratio (pull-down/input).
Consider “GATGATTGTTCTCCCAGCTGATGAATTTGGTTAATCGAGTAAACAAATTTTCCTAATCTTTCTGTTCAAGCGCCATCTAC”, for which the binding signal is 0.489 RPM ratio (pull-down/input).
In the case of “GATGATTGTTCTCCCAGCTGATGAATTGGTTGGTTCGAGTAAACAAATTTTCCTAATCTTTCTGTTCAAGCGCCATCTAC” it was 3.77 RPM ratio (pull-down/input).
For the sequence “GATGATTGTTCTCCCAGCTGATGAATTCCGCCTCTCGAGTAAACAAATTTTCCTAATCTTTCTGTTCAAGCGCCATCTAC”, the binding signal is 6.3 RPM ratio (pull-down/input).
As to “GATGATTGTTCTCCCAGCTGATGAATTCGGCAGCTCGAGTAAACAAATTTTCCTAATCTTTCTGTTCAAGCGCCATCTAC”, the binding signal was 1.36 RPM ratio (pull-down/input).
As for “GATGATTGTTCTCCCAGCTGATGAATTAGCATTTTCGAGTAAACAAATTTTCCTAATCTTTCTGTTCAAGCGCCATCTAC”, the binding signal was 4 RPM ratio (pull-down/input).
Turning to “GATGATTGTTCTCCCAGCTGATGAATTCCAGTGGTCGAGTAAACAAATTTTCCTAATCTTTCTGTTCAAGCGCCATCTAC”, the binding signal is 0.415 RPM ratio (pull-down/input).
In the case of “GATGATTGTTCTCCCAGCTGATGAATTACTTCACTCGAGTAAACAAATTTTCCTAATCTTTCTGTTCAAGCGCCATCTAC”, the binding signal was 0.319 RPM ratio (pull-down/input).
As to “GATGATTGTTCTCCCAGCTGATGAATTCGTCACGTCGAGTAAACAAATTTTCCTAATCTTTCTGTTCAAGCGCCATCTAC”, the binding signal is 1.77 RPM ratio (pull-down/input).
Next, “GATGATTGTTCTCCCAGCTGATGAATTTGTTTACTCGAGTAAACAAATTTTCCTAATCTTTCTGTTCAAGCGCCATCTAC”: 6.49 RPM ratio (pull-down/input); “GATGATTGTTCTCCCAGCTGATGAATTAGATGTGTCGAGTAAACAAATTTTCCTAATCTTTCTGTTCAAGCGCCATCTAC”: 2.71 RPM ratio (pull-down/input).
Take “GATGATTGTTCTCCCAGCTGATGAATTCCCACTCTCGAGTAAACAAATTTTCCTAATCTTTCTGTTCAAGCGCCATCTAC”: the binding signal was 0.323 RPM ratio (pull-down/input).
With “GATGATTGTTCTCCCAGCTGATGAATTTGGTGCATCGAGTAAACAAATTTTCCTAATCTTTCTGTTCAAGCGCCATCTAC”, the binding signal was 1.86 RPM ratio (pull-down/input).
In the case of “GATGATTGTTCTCCCAGCTGATGAATTCATATTGTCGAGTAAACAAATTTTCCTAATCTTTCTGTTCAAGCGCCATCTAC”, the binding signal is 1.06 RPM ratio (pull-down/input).
As to “GATGATTGTTCTCCCAGCTGATGAATTTGTTTCGTCGAGTAAACAAATTTTCCTAATCTTTCTGTTCAAGCGCCATCTAC”, the binding signal was 5.96 RPM ratio (pull-down/input).
As to “GATGATTGTTCTCCCAGCTGATGAATTTTGTGCCTCGAGTAAACAAATTTTCCTAATCTTTCTGTTCAAGCGCCATCTAC”, the binding signal is 1.84 RPM ratio (pull-down/input).
Take “GATGATTGTTCTCCCAGCTGATGAATTTCGTGCATCGAGTAAACAAATTTTCCTAATCTTTCTGTTCAAGCGCCATCTAC”: the binding signal was 1.22 RPM ratio (pull-down/input).
Consider “GATGATTGTTCTCCCAGCTGATGAATTTTTTACTTCGAGTAAACAAATTTTCCTAATCTTTCTGTTCAAGCGCCATCTAC”, for which the binding signal is 0.261 RPM ratio (pull-down/input).
On to “GATGATTGTTCTCCCAGCTGATGAATTCGGCACTTCGAGTAAACAAATTTTCCTAATCTTTCTGTTCAAGCGCCATCTAC”, for which the binding signal is 0.811 RPM ratio (pull-down/input).
In the case of “GATGATTGTTCTCCCAGCTGATGAATTCTCATGTTCGAGTAAACAAATTTTCCTAATCTTTCTGTTCAAGCGCCATCTAC” it was 0.416 RPM ratio (pull-down/input); in that of “GATGATTGTTCTCCCAGCTGATGAATTTCATAACTCGAGTAAACAAATTTTCCTAATCTTTCTGTTCAAGCGCCATCTAC”, 0.332 RPM ratio (pull-down/input).
“GATGATTGTTCTCCCAGCTGATGAATTCGCATGTTCGAGTAAACAAATTTTCCTAATCTTTCTGTTCAAGCGCCATCTAC”: the binding signal was 1.95 RPM ratio (pull-down/input).
Next, “GATGATTGTTCTCCCAGCTGATGAATTGTTGTTATCGAGTAAACAAATTTTCCTAATCTTTCTGTTCAAGCGCCATCTAC”: 6.7 RPM ratio (pull-down/input); “GATGATTGTTCTCCCAGCTGATGAATTGAATCACTCGAGTAAACAAATTTTCCTAATCTTTCTGTTCAAGCGCCATCTAC”: 0.551 RPM ratio (pull-down/input).
Regarding “GATGATTGTTCTCCCAGCTGATGAATTGCATCATTCGAGTAAACAAATTTTCCTAATCTTTCTGTTCAAGCGCCATCTAC”, the binding signal is 5.15 RPM ratio (pull-down/input).
Take “GATGATTGTTCTCCCAGCTGATGAATTAGTCCGTTCGAGTAAACAAATTTTCCTAATCTTTCTGTTCAAGCGCCATCTAC”: the binding signal was 0.434 RPM ratio (pull-down/input).
Take “GATGATTGTTCTCCCAGCTGATGAATTCTTGACCTCGAGTAAACAAATTTTCCTAATCTTTCTGTTCAAGCGCCATCTAC”: the binding signal was 0.216 RPM ratio (pull-down/input).
With “GATGATTGTTCTCCCAGCTGATGAATTTCGTTATTCGAGTAAACAAATTTTCCTAATCTTTCTGTTCAAGCGCCATCTAC”, the binding signal is 2.7 RPM ratio (pull-down/input).
As for “GATGATTGTTCTCCCAGCTGATGAATTGCTCAGATCGAGTAAACAAATTTTCCTAATCTTTCTGTTCAAGCGCCATCTAC”, the binding signal is 0.345 RPM ratio (pull-down/input).
Turning to “GATGATTGTTCTCCCAGCTGATGAATTTTATTTCTCGAGTAAACAAATTTTCCTAATCTTTCTGTTCAAGCGCCATCTAC”, the binding signal was 1.53 RPM ratio (pull-down/input).
As to “GATGATTGTTCTCCCAGCTGATGAATTGTATTTGTCGAGTAAACAAATTTTCCTAATCTTTCTGTTCAAGCGCCATCTAC”, the binding signal was 6.43 RPM ratio (pull-down/input).
For “GATGATTGTTCTCCCAGCTGATGAATTGCCCAAATCGAGTAAACAAATTTTCCTAATCTTTCTGTTCAAGCGCCATCTAC”, the binding signal is 0.385 RPM ratio (pull-down/input).
As for “GATGATTGTTCTCCCAGCTGATGAATTGTATTGTTCGAGTAAACAAATTTTCCTAATCTTTCTGTTCAAGCGCCATCTAC”, the binding signal is 6.04 RPM ratio (pull-down/input).
For the sequence “GATGATTGTTCTCCCAGCTGATGAATTAGCCGACTCGAGTAAACAAATTTTCCTAATCTTTCTGTTCAAGCGCCATCTAC”, the binding signal is 0.205 RPM ratio (pull-down/input).
Turning to “GATGATTGTTCTCCCAGCTGATGAATTGCGGACATCGAGTAAACAAATTTTCCTAATCTTTCTGTTCAAGCGCCATCTAC”, the binding signal was 0.781 RPM ratio (pull-down/input).
For “GATGATTGTTCTCCCAGCTGATGAATTCGTAGCATCGAGTAAACAAATTTTCCTAATCTTTCTGTTCAAGCGCCATCTAC”, the binding signal was 1.31 RPM ratio (pull-down/input).
On to “GATGATTGTTCTCCCAGCTGATGAATTGCATCTCTCGAGTAAACAAATTTTCCTAATCTTTCTGTTCAAGCGCCATCTAC”, for which the binding signal was 4.07 RPM ratio (pull-down/input).
